# Publication PMC7862700, “An all-to-all approach to the identification of sequence-specific readers for epigenetic DNA modifications on cytosine”
# Assays:
# Test in all cases: DAPPL (digital affinity profiling via proximity ligation, sequencing); 10 mM Tris-HCl pH 7.5, 50 mM NaCl, 1 mM DTT, 4% glycerol, room temperature, 30 min; GST-TFs on glutathione beads, 16-mer random dsDNA library, 0.1% formaldehyde crosslink after washing; high values mean tight binding
# [1] = target: T1, FLI1 (Homo sapiens, UniProt Q01543 1-452); conditions: protein: recombinant; tags: N-terminal GST; dsDNA, one strand shown
# T1 sequence: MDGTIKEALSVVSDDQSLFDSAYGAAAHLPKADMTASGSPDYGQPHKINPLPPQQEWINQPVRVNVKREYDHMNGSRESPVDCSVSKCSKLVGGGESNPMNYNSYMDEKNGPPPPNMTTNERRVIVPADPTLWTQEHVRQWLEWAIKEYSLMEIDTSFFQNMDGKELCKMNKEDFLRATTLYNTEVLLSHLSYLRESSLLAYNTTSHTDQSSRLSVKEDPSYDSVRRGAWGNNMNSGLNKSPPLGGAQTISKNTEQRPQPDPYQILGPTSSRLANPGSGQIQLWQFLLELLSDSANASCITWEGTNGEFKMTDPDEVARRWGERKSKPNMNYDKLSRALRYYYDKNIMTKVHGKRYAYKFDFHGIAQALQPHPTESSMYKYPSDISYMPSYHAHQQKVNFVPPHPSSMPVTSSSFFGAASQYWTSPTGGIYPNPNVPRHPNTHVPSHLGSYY
# Summary of the method: (§1)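 GST fusions of human transcription factors were expressed in yeast and captured with glutathione beads. Once given DNA barcodes and pooled alongside a tag-only sample, they were incubated for 30 min at room temperature with 200 nmole of a random double-stranded 16-mer DNA library in Tris/NaCl/DTT/glycerol buffer, then washed, crosslinked (0.1% formaldehyde), proximity-ligated, PCR-amplified and sequenced on an Illumina NextSeq500. The binding signal of each hexamer is its read frequency for a factor divided by its frequency for the tag-only sample.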
# [2] = target: T2, ELK1 (Homo sapiens, UniProt P19419 1-428); conditions: protein: recombinant; tags: N-terminal GST; dsDNA, one strand shown
# T2 sequence: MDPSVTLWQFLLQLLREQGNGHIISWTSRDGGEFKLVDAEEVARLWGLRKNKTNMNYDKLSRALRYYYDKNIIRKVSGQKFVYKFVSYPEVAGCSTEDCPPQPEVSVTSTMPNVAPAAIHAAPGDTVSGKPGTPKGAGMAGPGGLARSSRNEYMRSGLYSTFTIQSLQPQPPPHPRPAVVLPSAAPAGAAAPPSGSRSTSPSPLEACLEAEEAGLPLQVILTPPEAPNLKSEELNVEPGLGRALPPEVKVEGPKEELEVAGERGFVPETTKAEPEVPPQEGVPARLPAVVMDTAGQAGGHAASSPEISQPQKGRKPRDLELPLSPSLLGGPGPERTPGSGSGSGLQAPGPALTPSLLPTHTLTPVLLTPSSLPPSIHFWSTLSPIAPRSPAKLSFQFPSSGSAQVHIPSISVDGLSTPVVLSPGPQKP
# Summary of the method: as §1
# [3] = target: T3, GABPA (Homo sapiens, UniProt Q06546 1-454); conditions: protein: recombinant; tags: N-terminal GST; dsDNA, one strand shown
# T3 sequence: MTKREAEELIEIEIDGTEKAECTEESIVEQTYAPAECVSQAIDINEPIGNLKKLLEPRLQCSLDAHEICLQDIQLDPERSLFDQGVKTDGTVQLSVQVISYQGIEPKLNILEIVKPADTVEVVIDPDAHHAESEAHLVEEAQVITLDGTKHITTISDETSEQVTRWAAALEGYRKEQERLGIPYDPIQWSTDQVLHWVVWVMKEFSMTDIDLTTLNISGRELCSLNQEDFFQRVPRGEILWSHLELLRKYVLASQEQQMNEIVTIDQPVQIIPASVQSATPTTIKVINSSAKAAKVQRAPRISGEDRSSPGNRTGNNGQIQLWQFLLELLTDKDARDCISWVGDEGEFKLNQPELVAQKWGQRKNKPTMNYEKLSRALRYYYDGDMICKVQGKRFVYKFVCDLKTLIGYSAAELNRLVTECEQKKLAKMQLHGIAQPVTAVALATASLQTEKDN
# Summary of the method: as §1
# [4] = target: T4, ERG (Homo sapiens, UniProt P11308 1-479); conditions: protein: recombinant; tags: N-terminal GST; dsDNA, one strand shown
# T4 sequence: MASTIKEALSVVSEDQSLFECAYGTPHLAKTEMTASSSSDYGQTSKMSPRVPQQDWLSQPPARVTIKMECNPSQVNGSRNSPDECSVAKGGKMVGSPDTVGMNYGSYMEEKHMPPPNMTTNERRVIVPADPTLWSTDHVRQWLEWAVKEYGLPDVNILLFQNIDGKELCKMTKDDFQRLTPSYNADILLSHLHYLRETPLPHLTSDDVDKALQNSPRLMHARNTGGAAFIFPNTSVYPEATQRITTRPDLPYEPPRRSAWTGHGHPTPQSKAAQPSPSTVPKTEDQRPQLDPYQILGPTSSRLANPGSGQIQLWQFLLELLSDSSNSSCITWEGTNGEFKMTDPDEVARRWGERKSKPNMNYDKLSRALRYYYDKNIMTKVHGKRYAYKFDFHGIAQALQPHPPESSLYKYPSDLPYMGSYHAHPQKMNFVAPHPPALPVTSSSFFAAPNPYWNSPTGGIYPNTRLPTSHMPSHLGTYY
# Summary of the method: as §1
# [5] = target: ELF1 (Homo sapiens, UniProt P32519 1-619); conditions: protein: recombinant; tags: N-terminal GST; dsDNA, one strand shown
# ELF1, sequence (P32519 whole entry): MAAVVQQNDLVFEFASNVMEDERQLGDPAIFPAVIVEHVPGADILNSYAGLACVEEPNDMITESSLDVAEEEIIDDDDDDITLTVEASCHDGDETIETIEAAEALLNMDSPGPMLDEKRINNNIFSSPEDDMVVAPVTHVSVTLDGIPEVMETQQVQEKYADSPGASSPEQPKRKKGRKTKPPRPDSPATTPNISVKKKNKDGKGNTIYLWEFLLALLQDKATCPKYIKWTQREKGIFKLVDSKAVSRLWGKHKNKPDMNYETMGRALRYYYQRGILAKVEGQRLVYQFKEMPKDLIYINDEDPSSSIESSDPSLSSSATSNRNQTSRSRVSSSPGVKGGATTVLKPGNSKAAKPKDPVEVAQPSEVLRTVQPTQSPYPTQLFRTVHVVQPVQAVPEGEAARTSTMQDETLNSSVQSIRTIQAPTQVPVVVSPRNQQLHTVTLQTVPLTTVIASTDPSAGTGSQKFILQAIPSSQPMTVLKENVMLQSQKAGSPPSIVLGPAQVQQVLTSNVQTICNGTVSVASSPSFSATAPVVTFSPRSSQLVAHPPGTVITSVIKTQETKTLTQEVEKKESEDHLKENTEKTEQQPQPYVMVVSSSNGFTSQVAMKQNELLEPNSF
# Summary of the method: as §1
# [6] = target: T5, EHF (Homo sapiens, UniProt Q9NZC4 1-300); conditions: protein: recombinant; tags: N-terminal GST; dsDNA, one strand shown
# T5 sequence: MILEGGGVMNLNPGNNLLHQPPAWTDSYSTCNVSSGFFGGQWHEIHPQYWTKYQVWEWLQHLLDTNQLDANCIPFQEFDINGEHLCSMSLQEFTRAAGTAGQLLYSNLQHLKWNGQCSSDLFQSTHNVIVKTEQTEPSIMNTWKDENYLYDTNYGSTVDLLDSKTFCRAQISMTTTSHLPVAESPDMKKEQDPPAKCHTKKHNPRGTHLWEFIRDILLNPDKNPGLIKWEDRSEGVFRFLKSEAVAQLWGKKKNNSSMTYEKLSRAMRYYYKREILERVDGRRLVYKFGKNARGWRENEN
# Summary of the method: as §1
# [7] = target: SPI1 (Homo sapiens, UniProt P17947 1-270); conditions: protein: recombinant; tags: N-terminal GST; dsDNA, one strand shown
# Summary of the method: as §1
# [8] = target: SPIB (Homo sapiens, UniProt Q01892 1-262); conditions: protein: recombinant; tags: N-terminal GST; dsDNA, one strand shown
# SPIB, sequence (Q01892 whole entry): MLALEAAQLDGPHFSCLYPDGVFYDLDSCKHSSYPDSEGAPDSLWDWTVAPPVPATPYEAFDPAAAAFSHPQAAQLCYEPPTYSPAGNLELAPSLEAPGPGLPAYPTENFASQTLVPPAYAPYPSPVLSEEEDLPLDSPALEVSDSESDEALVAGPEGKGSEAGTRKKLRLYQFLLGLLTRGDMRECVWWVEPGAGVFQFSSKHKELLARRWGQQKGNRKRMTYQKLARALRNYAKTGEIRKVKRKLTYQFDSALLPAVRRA
# Summary of the method: as §1
# [9] = target: T6, ELK3 (Homo sapiens, UniProt P41970 1-407); conditions: protein: recombinant; tags: N-terminal GST; dsDNA, one strand shown
# T6 sequence: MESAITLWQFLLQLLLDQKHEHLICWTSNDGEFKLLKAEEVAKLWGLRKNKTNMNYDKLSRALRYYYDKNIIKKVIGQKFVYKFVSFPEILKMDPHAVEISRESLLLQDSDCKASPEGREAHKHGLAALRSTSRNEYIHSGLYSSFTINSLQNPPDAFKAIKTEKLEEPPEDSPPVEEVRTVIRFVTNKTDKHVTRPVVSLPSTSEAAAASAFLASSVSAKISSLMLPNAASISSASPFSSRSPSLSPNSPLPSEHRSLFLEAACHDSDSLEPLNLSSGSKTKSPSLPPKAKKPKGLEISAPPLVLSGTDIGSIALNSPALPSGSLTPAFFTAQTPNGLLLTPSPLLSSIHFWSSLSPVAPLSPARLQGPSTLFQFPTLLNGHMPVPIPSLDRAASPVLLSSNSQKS
# Summary of the method: as §1
# [10] = target: T7, FEV (Homo sapiens, UniProt Q99581 1-238); conditions: protein: recombinant; tags: N-terminal GST; dsDNA, one strand shown
# T7 sequence: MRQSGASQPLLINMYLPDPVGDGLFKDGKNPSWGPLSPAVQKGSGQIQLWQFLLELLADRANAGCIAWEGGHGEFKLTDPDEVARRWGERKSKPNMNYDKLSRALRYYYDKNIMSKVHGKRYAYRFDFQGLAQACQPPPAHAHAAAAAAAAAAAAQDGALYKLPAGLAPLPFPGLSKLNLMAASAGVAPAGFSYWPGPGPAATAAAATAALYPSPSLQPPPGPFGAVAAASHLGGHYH
# Summary of the method: as §1
# [11] = target: ETV5 (Homo sapiens, UniProt P41161 1-510); conditions: protein: recombinant; tags: N-terminal GST; dsDNA, one strand shown
# ETV5, sequence (P41161 whole entry): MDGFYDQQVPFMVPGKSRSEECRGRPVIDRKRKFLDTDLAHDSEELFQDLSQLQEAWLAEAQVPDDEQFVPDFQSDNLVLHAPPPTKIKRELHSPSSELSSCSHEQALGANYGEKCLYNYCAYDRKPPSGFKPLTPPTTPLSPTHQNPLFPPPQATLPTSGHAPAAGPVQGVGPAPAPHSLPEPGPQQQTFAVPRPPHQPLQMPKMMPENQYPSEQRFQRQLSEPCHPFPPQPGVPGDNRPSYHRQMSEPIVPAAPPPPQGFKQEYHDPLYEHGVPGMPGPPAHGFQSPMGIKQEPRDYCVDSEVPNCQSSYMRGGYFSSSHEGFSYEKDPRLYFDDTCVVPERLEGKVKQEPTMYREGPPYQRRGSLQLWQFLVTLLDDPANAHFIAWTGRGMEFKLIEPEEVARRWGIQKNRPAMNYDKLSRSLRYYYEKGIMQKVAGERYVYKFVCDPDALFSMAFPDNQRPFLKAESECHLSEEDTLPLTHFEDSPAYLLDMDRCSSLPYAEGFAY
# Summary of the method: as §1
# [12] = target: HSF1 (Homo sapiens, UniProt Q00613 1-529); conditions: protein: recombinant; tags: N-terminal GST; chain copies: 3; dsDNA, one strand shown
# HSF1, sequence (Q00613 whole entry): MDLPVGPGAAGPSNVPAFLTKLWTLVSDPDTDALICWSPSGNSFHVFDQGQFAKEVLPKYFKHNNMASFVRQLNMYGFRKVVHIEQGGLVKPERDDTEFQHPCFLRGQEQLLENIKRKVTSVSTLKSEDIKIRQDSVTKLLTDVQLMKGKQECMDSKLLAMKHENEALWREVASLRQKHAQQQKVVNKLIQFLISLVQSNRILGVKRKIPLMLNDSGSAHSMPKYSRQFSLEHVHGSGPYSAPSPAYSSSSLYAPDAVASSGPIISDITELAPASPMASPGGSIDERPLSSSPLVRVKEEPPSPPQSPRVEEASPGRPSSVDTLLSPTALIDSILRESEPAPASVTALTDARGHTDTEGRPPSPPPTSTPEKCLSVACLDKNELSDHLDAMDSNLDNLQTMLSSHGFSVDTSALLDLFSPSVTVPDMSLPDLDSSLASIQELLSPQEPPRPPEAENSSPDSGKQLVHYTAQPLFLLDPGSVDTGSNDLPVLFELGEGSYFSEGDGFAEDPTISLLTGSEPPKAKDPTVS
# Summary of the method: as §1
# [13] = target: T8, SPIC (Homo sapiens, UniProt Q8N5J4 1-248); conditions: protein: recombinant; tags: N-terminal GST; dsDNA, one strand shown
# T8 sequence: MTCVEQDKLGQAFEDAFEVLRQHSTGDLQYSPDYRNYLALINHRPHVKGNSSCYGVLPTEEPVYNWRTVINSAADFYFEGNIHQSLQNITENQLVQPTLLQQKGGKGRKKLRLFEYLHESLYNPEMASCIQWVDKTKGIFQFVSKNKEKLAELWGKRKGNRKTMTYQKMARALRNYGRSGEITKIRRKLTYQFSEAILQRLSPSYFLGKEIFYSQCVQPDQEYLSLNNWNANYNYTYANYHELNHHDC
# Summary of the method: as §1
# [14] = target: ELF4 (Homo sapiens, UniProt Q99607 1-663); conditions: protein: recombinant; tags: N-terminal GST; dsDNA, one strand shown
# ELF4, sequence (Q99607 whole entry): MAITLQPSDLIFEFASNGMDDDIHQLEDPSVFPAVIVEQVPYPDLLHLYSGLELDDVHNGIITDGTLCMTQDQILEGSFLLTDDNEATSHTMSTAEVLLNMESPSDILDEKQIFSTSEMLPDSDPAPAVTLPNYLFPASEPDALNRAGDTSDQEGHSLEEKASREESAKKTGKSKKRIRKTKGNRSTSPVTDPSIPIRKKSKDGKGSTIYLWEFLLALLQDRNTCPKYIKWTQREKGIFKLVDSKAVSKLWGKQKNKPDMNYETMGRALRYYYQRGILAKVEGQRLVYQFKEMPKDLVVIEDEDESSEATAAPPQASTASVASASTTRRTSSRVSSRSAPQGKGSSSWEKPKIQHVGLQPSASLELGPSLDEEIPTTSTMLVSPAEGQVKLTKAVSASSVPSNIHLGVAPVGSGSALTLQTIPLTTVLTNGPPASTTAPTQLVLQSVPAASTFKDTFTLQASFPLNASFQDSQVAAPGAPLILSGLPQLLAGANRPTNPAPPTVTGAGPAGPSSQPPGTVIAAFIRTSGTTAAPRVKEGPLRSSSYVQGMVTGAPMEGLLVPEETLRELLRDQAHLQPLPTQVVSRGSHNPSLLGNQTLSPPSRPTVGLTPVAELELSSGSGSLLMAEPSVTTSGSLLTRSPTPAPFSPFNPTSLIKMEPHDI
# Summary of the method: as §1
# [15] = target: T9, ELK4 (Homo sapiens, UniProt P28324-2 1-405); conditions: protein: recombinant; tags: N-terminal GST; dsDNA, one strand shown
# T9 sequence: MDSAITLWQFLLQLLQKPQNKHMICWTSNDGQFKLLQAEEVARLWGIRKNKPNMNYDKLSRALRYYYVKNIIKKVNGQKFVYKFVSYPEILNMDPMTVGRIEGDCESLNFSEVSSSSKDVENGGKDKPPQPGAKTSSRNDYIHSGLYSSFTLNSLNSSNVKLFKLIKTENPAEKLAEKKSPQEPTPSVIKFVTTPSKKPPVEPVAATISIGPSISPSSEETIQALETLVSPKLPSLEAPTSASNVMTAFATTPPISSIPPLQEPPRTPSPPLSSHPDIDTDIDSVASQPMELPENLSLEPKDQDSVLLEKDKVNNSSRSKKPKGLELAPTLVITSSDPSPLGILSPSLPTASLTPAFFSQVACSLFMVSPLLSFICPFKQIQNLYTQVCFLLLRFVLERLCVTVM
# Summary of the method: as §1
# [16] = target: T10, ETV2 (Homo sapiens, UniProt O00321 1-342); conditions: protein: recombinant; tags: N-terminal GST; dsDNA, one strand shown
# T10 sequence: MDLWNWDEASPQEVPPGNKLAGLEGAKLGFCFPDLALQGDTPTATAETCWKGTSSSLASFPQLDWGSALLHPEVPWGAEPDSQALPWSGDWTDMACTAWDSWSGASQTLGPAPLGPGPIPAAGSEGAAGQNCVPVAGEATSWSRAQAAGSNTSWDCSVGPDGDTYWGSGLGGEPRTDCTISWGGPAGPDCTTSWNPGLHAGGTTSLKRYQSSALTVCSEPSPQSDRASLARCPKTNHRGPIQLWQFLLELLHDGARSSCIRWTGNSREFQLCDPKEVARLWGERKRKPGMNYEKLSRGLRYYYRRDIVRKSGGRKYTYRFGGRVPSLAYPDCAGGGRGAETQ
# Summary of the method: as §1
# [17] = target: T11, ELF3 (Homo sapiens, UniProt P78545 1-371); conditions: protein: recombinant; tags: N-terminal GST; dsDNA, one strand shown
# T11 sequence: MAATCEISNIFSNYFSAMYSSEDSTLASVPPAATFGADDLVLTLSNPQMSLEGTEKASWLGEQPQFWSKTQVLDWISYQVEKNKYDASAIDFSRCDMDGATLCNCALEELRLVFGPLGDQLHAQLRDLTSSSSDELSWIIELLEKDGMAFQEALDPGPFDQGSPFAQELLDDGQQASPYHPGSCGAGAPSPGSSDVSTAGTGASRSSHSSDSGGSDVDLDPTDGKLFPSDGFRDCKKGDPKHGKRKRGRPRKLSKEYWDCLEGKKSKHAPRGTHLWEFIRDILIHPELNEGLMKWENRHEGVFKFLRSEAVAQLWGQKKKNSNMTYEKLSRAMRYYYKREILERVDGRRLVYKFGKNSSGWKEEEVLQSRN
# Summary of the method: as §1
# [18] = target: CRX (Homo sapiens, UniProt O43186 1-299); conditions: protein: recombinant; tags: N-terminal GST; dsDNA, one strand shown
# CRX, sequence (O43186 whole entry): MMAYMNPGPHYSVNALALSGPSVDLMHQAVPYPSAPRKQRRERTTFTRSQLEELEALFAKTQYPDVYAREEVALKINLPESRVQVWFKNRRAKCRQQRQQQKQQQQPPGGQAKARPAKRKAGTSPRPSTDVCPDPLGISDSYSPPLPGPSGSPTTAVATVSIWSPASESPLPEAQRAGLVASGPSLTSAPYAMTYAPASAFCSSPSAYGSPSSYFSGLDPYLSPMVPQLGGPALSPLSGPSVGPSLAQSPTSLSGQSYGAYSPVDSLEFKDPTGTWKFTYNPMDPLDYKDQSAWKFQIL
# Summary of the method: as §1
# [19] = target: ETV1 (Homo sapiens, UniProt P50549 1-477); conditions: protein: recombinant; tags: N-terminal GST; dsDNA, one strand shown
# ETV1, sequence (P50549 whole entry): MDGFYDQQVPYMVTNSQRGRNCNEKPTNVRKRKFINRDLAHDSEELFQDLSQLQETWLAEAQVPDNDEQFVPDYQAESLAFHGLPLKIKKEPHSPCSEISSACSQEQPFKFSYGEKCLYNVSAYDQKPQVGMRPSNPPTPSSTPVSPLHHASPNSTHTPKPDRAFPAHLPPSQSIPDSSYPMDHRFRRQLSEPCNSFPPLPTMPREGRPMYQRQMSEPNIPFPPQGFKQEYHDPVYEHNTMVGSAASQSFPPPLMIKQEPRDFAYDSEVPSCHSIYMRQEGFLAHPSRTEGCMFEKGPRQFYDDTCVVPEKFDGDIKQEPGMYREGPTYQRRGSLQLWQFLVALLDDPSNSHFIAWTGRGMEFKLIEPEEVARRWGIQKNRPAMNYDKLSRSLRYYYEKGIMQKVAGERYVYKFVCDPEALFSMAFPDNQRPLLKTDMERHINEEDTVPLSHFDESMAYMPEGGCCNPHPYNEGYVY
# Summary of the method: as §1
sequence,measurement,setting,value
CCCCTT,binding signal,[1],"1.48 fold enrichment (6-mer frequency, TF over GST control)"
same,binding signal,[2],"1.55 fold enrichment (6-mer frequency, TF over GST control)"
same,binding signal,[3],"1.44 fold enrichment (6-mer frequency, TF over GST control)"
same,binding signal,[4],"1.54 fold enrichment (6-mer frequency, TF over GST control)"
same,binding signal,[5],"1.53 fold enrichment (6-mer frequency, TF over GST control)"
same,binding signal,[6],"1.62 fold enrichment (6-mer frequency, TF over GST control)"
same,binding signal,[7],"2.01 fold enrichment (6-mer frequency, TF over GST control)"
same,binding signal,[8],"1.53 fold enrichment (6-mer frequency, TF over GST control)"
same,binding signal,[9],"1.51 fold enrichment (6-mer frequency, TF over GST control)"
same,binding signal,[10],"1.57 fold enrichment (6-mer frequency, TF over GST control)"
same,binding signal,[11],"1.62 fold enrichment (6-mer frequency, TF over GST control)"
same,binding signal,[12],"1.37 fold enrichment (6-mer frequency, TF over GST control)"
same,binding signal,[13],"1.56 fold enrichment (6-mer frequency, TF over GST control)"
same,binding signal,[14],"1.63 fold enrichment (6-mer frequency, TF over GST control)"
same,binding signal,[15],"1.53 fold enrichment (6-mer frequency, TF over GST control)"
same,binding signal,[16],"1.35 fold enrichment (6-mer frequency, TF over GST control)"
same,binding signal,[17],"1.6 fold enrichment (6-mer frequency, TF over GST control)"
same,binding signal,[18],"1.41 fold enrichment (6-mer frequency, TF over GST control)"
same,binding signal,[19],"1.63 fold enrichment (6-mer frequency, TF over GST control)"
